{"source": "paper PMC4336329", "about": "(PLoS ONE, 2015)", "note": "In all, about 310,000 compounds went through this assay and about 14,000 (4.5%) showed an effect of 50% or more. Effects have a minus sign here. Shown is part of a subset that was picked to be rich in strong results.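 Note: peak tail current of the secondary pulse compared with the same well before compound.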", "data": [{"target": "human ether-à-go-go-related gene (hERG) potassium channel (human, UniProt Q12809)", "sequence (Q12809 whole entry, looked up)": "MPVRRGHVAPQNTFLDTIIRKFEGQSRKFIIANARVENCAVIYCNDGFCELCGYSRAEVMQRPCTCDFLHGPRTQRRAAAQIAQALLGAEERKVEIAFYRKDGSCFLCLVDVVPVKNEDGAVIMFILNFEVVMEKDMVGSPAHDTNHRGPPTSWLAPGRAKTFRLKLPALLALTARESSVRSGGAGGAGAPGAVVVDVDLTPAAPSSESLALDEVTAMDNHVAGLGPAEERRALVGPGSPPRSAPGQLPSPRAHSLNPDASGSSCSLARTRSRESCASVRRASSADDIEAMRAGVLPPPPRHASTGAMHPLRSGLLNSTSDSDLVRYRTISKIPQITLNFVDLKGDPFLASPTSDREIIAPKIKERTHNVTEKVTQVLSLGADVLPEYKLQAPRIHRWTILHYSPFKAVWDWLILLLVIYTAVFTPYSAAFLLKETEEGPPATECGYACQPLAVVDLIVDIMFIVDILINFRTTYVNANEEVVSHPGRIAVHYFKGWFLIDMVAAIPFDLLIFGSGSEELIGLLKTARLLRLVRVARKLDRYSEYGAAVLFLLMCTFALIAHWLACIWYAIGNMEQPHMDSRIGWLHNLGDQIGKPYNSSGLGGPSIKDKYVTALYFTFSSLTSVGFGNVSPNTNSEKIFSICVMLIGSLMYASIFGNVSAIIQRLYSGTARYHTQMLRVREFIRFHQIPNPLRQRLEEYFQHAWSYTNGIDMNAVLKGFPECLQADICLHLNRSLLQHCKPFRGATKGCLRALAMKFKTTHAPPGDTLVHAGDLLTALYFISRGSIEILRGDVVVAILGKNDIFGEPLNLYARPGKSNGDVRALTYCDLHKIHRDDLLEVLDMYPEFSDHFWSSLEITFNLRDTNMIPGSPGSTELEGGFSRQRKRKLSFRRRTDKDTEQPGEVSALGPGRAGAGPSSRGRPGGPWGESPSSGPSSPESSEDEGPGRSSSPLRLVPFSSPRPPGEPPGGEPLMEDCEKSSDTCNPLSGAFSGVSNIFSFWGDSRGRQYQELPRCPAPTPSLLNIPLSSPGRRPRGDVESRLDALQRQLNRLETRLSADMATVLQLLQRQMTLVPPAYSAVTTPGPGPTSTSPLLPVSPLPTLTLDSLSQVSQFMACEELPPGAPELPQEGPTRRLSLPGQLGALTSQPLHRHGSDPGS", "experiment": "primary screen, population patch clamp on CHO cells stably expressing hERG; higher = less effect of the substance", "units": {"hERG current change (%, negative = inhibition) at 10uM": "%"}, "values": [{"compound": "CCCn1c(=O)c(C(=O)NCCc2ccc(OC)c(OC)c2)c(O)c2ccccc21", "hERG current change (%, negative = inhibition) at 10uM": 10.5}, {"compound": "CC(C)(C)c1ccc(C(=O)NNC(=O)c2ccncc2)cc1", "hERG current change (%, negative = inhibition) at 10uM": 15.5}, {"compound": "CC1(C)C(C#N)=C(N)Oc2c1c(=O)oc1ccccc21", "hERG current change (%, negative = inhibition) at 10uM": 0.829}, {"compound": "N#CCSc1nnc(-c2ccccc2O)n1CCc1ccccc1", "hERG current change (%, negative = inhibition) at 10uM": -10.7}, {"compound": "Cc1ccc(-c2ccc(/C=N/NC(=O)CN3CCOCC3)o2)cc1[N+](=O)[O-]", "hERG current change (%, negative = inhibition) at 10uM": -29.5}, {"compound": "Cc1cnc(C(=O)Nc2ccc(N3CCN(C(=O)OC(C)(C)C)CC3)cc2)cn1", "hERG current change (%, negative = inhibition) at 10uM": 14.1}, {"compound": "Cc1ccc(-c2[nH]ncc2CNCCc2cnn(-c3ccccc3)c2)cc1C", "hERG current change (%, negative = inhibition) at 10uM": -66.4}, {"compound": "CCCCn1c(CCNC(=O)CCC)nc2ccccc21", "hERG current change (%, negative = inhibition) at 10uM": -7.83}, {"compound": "CCCn1nnnc1SCC(=O)Nc1sc(C)c(C)c1C#N", "hERG current change (%, negative = inhibition) at 10uM": 0.801}, {"compound": "NC(=O)c1cccnc1Oc1cccc(Cl)c1", "hERG current change (%, negative = inhibition) at 10uM": 11.8}, {"compound": "COc1ccc(CCN(Cc2nc(-c3ccccc3)no2)Cc2nc(-c3ccccc3)no2)cc1OC", "hERG current change (%, negative = inhibition) at 10uM": -3.37}, {"compound": "Cn1c(N)c(C(=O)COC(=O)C23CC4CC(CC(C4)C2)C3)c(=O)n(C)c1=O", "hERG current change (%, negative = inhibition) at 10uM": -22.6}, {"compound": "CCOc1ccc(CN2CCN(CCCc3ccccc3)C(CCO)C2)cc1", "note": "(stereo not shown)", "hERG current change (%, negative = inhibition) at 10uM": -75.5}, {"compound": "CC(C)C(=O)Nc1ncc2c(n1)CC(c1cccs1)CC2=O", "note": "(stereo not shown)", "hERG current change (%, negative = inhibition) at 10uM": -17.3}, {"compound": "O=[N+]([O-])c1ccc(-c2cnc(NO)nc2)cc1", "hERG current change (%, negative = inhibition) at 10uM": -28}, {"compound": "Cc1csc(NC(=O)c2ccc3c(c2)OCO3)n1", "hERG current change (%, negative = inhibition) at 10uM": -0.0676}, {"compound": "CC(=O)NCC1CCCN(Cc2cn(-c3ccccc3)nc2-c2ccc3c(c2)OCO3)C1", "note": "(stereo not shown)", "hERG current change (%, negative = inhibition) at 10uM": -45.9}, {"compound": "Cc1ccc(S(=O)(=O)N2CCOCC2)cc1C(=O)Nc1ccc2c(c1)CCC2", "hERG current change (%, negative = inhibition) at 10uM": -10.6}, {"compound": "O=C(COc1ccc(Br)cc1)Nc1ccccc1C(=O)NC1CC1", "hERG current change (%, negative = inhibition) at 10uM": -6.57}, {"compound": "CC1(C)Cc2c(cnn2-c2cccc(F)c2)C(NC(=O)c2ccc(=O)[nH]n2)C1", "note": "(stereo not shown)", "hERG current change (%, negative = inhibition) at 10uM": -70.2}, {"compound": "CCOC(=O)C1CCN(C(=O)c2cc(S(=O)(=O)N3CCc4ccccc43)ccc2OC)CC1", "hERG current change (%, negative = inhibition) at 10uM": -60.3}, {"compound": "CN(C)CCCN(C(=O)c1sc2ccccc2c1Cl)c1nc2c(F)cccc2s1.Cl", "hERG current change (%, negative = inhibition) at 10uM": -61.9}, {"compound": "Cc1ccc(C)c(COC(=O)c2cc([N+](=O)[O-])ccc2N2CCOCC2)c1", "hERG current change (%, negative = inhibition) at 10uM": 5.73}, {"compound": "O=C(O)CSc1nnc(Cc2ccccc2)n1-c1ccccc1", "hERG current change (%, negative = inhibition) at 10uM": 5.74}, {"compound": "COC(=O)c1sc2nc(N)c(C#N)cc2c1N", "hERG current change (%, negative = inhibition) at 10uM": 31.1}, {"compound": "Cc1ccc(C(=O)CCC(=O)NCc2ccc(Cl)cc2)cc1", "hERG current change (%, negative = inhibition) at 10uM": -8.52}, {"compound": "OCCCNc1nc(-c2ccc(Br)cc2)nnc1-c1ccc(Cl)cc1", "hERG current change (%, negative = inhibition) at 10uM": -52.3}, {"compound": "COc1ccc(CCN2C(=O)C3C4CC(C5C(C(N)=O)=NOC45)C3C2=O)cc1OC", "note": "(stereo not shown)", "hERG current change (%, negative = inhibition) at 10uM": -2.12}, {"compound": "O=C(NCCN1C(=O)S/C(=C\\c2ccc(F)cc2)C1=O)C1CCN(S(=O)(=O)c2cccs2)CC1", "hERG current change (%, negative = inhibition) at 10uM": -7.1}, {"compound": "COc1ccc(C(=O)NC(=S)Nc2ccc(S(=O)(=O)Nc3cc(OC)ncn3)cc2)cc1", "hERG current change (%, negative = inhibition) at 10uM": 15.4}, {"compound": "COc1ccc(OC)c2nc(-c3ccc4c(c3)OCO4)ccc12", "hERG current change (%, negative = inhibition) at 10uM": 10.4}, {"compound": "Cc1cc(C)n(-c2nc(NCCCN(C)C)c3c4c(sc3n2)COC(C)(C)C4)n1", "hERG current change (%, negative = inhibition) at 10uM": -14.1}, {"compound": "C[N+]1(CCCCSc2ccc(O)cc2)CCCCC1.[I-]", "hERG current change (%, negative = inhibition) at 10uM": -51.7}, {"compound": "CC(=O)Nc1cc(C(=O)NCc2ccco2)ccc1Sc1ccc(F)cc1", "hERG current change (%, negative = inhibition) at 10uM": -40.8}, {"compound": "COC(=O)C1=C(C)NC2=C(C(=O)CC(C)(C)C2)C1c1cnn(C)c1C", "note": "(stereo not shown)", "hERG current change (%, negative = inhibition) at 10uM": 15.6}, {"compound": "C=CCNC(=O)NC(=S)c1ccccc1", "hERG current change (%, negative = inhibition) at 10uM": -4.57}, {"compound": "COc1cccc(NC(=O)Cn2nc(Cc3cccnc3)c3ccccc3c2=O)c1", "hERG current change (%, negative = inhibition) at 10uM": -34.6}, {"compound": "Cc1ccc(-n2c(-c3ccccc3)n[nH]c2=S)cc1", "hERG current change (%, negative = inhibition) at 10uM": 15.6}, {"compound": "COc1ccccc1NC(=O)c1cnc2c(-c3ccccc3)c(C)nn2c1C", "hERG current change (%, negative = inhibition) at 10uM": 3.15}, {"compound": "CC(=O)n1nc2nc(C)cc(C)c2c1N", "hERG current change (%, negative = inhibition) at 10uM": 13.9}, {"compound": "CCC(=O)NCCNc1nc2cc(C)cc(C)c2cc1C#N", "hERG current change (%, negative = inhibition) at 10uM": 58.1}, {"compound": "COc1ccc(CN(C)CC(O)COC(c2ccc(OC)cc2)c2ccc(OC)cc2)cc1", "note": "(stereo not shown)", "hERG current change (%, negative = inhibition) at 10uM": -77.2}, {"compound": "Cn1c(Cc2ccccc2)nnc1SCC(=O)N1CCN(c2ccccc2)CC1", "hERG current change (%, negative = inhibition) at 10uM": -14.5}, {"compound": "CCOc1ccc(NC(=O)C(=O)NCCN2CCN(S(=O)(=O)c3ccc(C)cc3)CC2)cc1", "hERG current change (%, negative = inhibition) at 10uM": 8.62}, {"compound": "COc1ccccc1N1CCN(CC(=O)Nc2cccc(F)c2)CC1", "hERG current change (%, negative = inhibition) at 10uM": -28.1}, {"compound": "CCOc1ccccc1NC(=O)CSc1nnc(-c2ccccc2Cl)n1Cc1ccco1", "hERG current change (%, negative = inhibition) at 10uM": -32}]}]}
